Compound activity (PubChem)
The list is not random: actives were taken first. Their share in the collection is about 0.95%.
Giardia FBPA inh-1: inhibitors of Giardia lamblia fructose-1,6-bisphosphate aldolase | A8B2U2 | purified Giardia FBPA | Potency, µM (titrated, usually from 59.6 µM), for the others: at the top dose activity, negative = inhibition, usual class: inhibitors | 0.71% of 290,000 active | AID 2451; also: nearly all actives have a fitted effect of over 55% in size
Target sequence (A8B2U2 whole entry, looked up): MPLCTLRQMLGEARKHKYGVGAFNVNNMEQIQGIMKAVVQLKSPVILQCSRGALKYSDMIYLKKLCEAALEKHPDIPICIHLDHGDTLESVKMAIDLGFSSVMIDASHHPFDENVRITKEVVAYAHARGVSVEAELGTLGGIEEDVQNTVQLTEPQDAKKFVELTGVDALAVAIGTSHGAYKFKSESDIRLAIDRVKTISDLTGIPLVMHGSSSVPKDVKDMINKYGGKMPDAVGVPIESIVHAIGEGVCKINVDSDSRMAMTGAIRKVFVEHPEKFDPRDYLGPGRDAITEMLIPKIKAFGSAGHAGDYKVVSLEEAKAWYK
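40 nM FBPA preincubated 10 min at RT with compound (up to 57.5 uM final), then substrate plus GAPDH/TPI/NAD/arsenate coupling and diaphorase/resazurin added. Fluorescence read after 20 min at RT, 525/598 nm.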
Tb PYK inh: inhibitors of Trypanosoma brucei pyruvate kinase | Q57TT1 | TbPYK enzyme, Kinase-Glo Plus ATP luminescence, 45 min | Potency, µM (titrated, usually from 76.8 µM), for inactives: at the highest dose activity, negative = inhibition, usual class: inhibitors | 0.12% of 410,000 active; also: nearly all actives have a fitted effect of over 50% in size
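ADP (130 uM final) triggers the TbPYK reaction after compound addition; incubation is 45 min at room temperature. Kinase-Glo Plus is then added and luminescence imaged. Normalized data are fitted to concentration-effect curves.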
RE007 growth inh: less growth of the S. pombe RE007 Vpr strain; S. pombe RE007 Vpr strain, BacTiter-Glo ATP luminescence, 24 h; Potency, µM (titrated, usually from 92.2 µM), without a hit: at the highest dose activity change, negative = less growth, actives largely listed as inhibitors; 0.21% of 360,000 active; AID 651644; active = well fitted falling curve with a large enough effect; inconclusive = small, poorly fitted or top-dose-only effect; inactive = no such curve, though single readings can be large or run the other way; also: nearly all actives have a fitted effect of over 50% in size
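Fission yeast strain RE007, carrying one chromosomally integrated HIV-1 vpr copy, was seeded at OD 0.01 in PMG+AL medium with 23 nL pinned compound. After 24 h at 30 °C and 99% humidity, viability was read by BacTiter-Glo luminescence.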
LmPK inhibitor: inhibitors of Leishmania mexicana pyruvate kinase; Q27686; purified LmPK, Kinase-Glo ATP luminescence, 1 h; Potency, µM (top dose mostly 57.5 µM), inactives show at the top dose activity change, negative = inhibition, most hits filed as inhibitors; 0.37% of 290,000 active; AID 1721
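In 50 mM imidazole pH 7.2 with 7 mM MgCl2, LmPK (0.1 nM) turned over PEP (0.5 mM) and ADP (0.1 mM) for 1 h at room temperature. Luciferase read-out of ATP.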
Giardia growth: inhibitors of Giardia lamblia growth; shares compounds with Giardia FBPA inh-1; Giardia lamblia trophozoite growth inhibition; Potency, µM (doses to about 57.5 µM), without a hit: at the highest dose activity change, negative = inhibition, hits mostly inhibitors; 5% of 1,500 active; AID 2785;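 also: trophozoites exposed to compound for 48 h at 37 °C; nearly all actives have a fitted effect of over 70% in size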
Mammal cell tox: counter-screen for Giardia aldolase inhibitors: mammalian cell toxicity; 4% of 1,500 active; mammalian cell viability counter-screen, qHTS; shares compounds with Giardia FBPA inh-1; AID 2786; Potency, µM (highest dose often 57.5 µM), inactives show at the highest dose viability change, negative = toxicity, usual class: inhibitors;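 also: Chinese hamster ovary cells used as mammalian cytotoxicity surrogate; viability measured as cellular ATP by luminescence; compound exposure lasted 48 h before reading; nearly all actives have a fitted effect of over 60% in size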
Giardia FBPA inh-2: confirmation of Giardia fructose-bisphosphate aldolase inhibitors. shares compounds with Giardia FBPA inh-1. purified Giardia aldolase enzyme activity, qHTS. 5% of 1,500 active. Potency, µM (highest dose often 57.5 µM), without a hit: top-dose activity change, negative = inhibition, actives largely listed as inhibitors; also: nearly all actives have a fitted effect of over 45% in size
Rabbit aldolase: blocks rabbit muscle aldolase in Giardia aldolase selectivity test. shares compounds with Giardia FBPA inh-1. Rabbit muscle FBPA enzyme inhibition, selectivity counter-screen. Potency, µM (highest dose often 57.5 µM), without a hit: at the top dose activity, negative = inhibition, actives largely listed as inhibitors. 4% of 1,500 active. AID 2794; also: nearly all actives have a fitted effect of over 60% in size
Target sequence (P00883 whole entry, looked up): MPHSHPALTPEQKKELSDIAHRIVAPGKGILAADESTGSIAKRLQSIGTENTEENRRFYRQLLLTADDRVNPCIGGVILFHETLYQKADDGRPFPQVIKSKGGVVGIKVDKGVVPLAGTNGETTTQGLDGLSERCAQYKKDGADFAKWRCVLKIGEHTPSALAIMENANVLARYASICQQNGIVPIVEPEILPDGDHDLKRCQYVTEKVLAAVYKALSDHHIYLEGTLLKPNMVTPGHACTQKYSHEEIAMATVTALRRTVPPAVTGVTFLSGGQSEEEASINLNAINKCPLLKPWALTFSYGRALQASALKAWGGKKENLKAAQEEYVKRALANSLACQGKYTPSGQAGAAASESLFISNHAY
GAPDH coupling: counter-screen for Giardia aldolase inhibitors: GAPDH coupling enzyme; 6% of 1,500 active; Potency, µM (titrated, usually from 57.5 µM), without a hit: at the highest dose activity change, negative = inhibition, actives largely listed as inhibitors; shares compounds with Giardia FBPA inh-1; GAPDH coupling enzyme counterscreen, biochemical, qHTS; also: nearly all actives have a fitted effect of over 55% in size
The depositor's hits bear a star; ? = inconclusive; . = not tested or not shown; [ ] = remark or other dose. Unless noted, calls follow the shape of the dose curve; as a rule, active = well fitted curve in the direction sought with a large enough effect; inconclusive = small, poorly fitted or top-dose-only effect, or another doubt; inactive = no such curve, though single readings can be large; an effect the other way counts as inactive or inconclusive. % is scaled to controls: 0 for no effect and ±100 for the full control effect; potency is read from the fitted curve at half-maximal effect.

SMILES | Giardia FBPA inh-1 | Tb PYK inh | RE007 growth inh | LmPK inhibitor | Giardia growth | Mammal cell tox | Giardia FBPA inh-2 | Rabbit aldolase | GAPDH coupling
O=C(NNC(=O)c1ccccc1[N+](=O)[O-])c1cnccn1 | 20µM* | 4% | 14% | 3% | ? | -13% | 2% | 1% | -4%
COC(=O)c1c(NC(=O)Cc2ccccc2)sc2c1CCN(C(C)C)C2 | 11µM* | -2% | 5% | -3% | 17% | -3% | 2% | 5% | 9%
O=c1oc2ccccc2c(O)c1C(c1ccccn1)c1c(O)c2ccccc2oc1=O | ? | -3% | -6% | 12% | . | . | . | . | .
COc1cccc2sc(Nc3nnc(-c4ccc(F)cc4)o3)nc12 | 16µM* | -7% | -24% | 6% | 67% | -11% | 13% | -6% | 0%
COc1ccccc1CNC(=O)c1cccc(-c2ccccc2OC)n1 | 3%[89.2 µM] | . | . | . | . | . | . | . | .
CCOc1ccc(NC(=O)Cn2c(=O)n(CCC(=O)NCCc3ccccc3)c(=O)c3ccccc32)cc1 | . | -9% | . | . | . | . | . | . | .
CCN(CC)c1ccc(N=C2C(=O)Nc3ccccc32)cc1 | -16% | ? | -21% | ? | -2%[38.3 µM] | -21% | 0.26µM* | ? | 0.73µM*
Cc1ccc(C2/C(=C(/O)c3ccc(Br)cc3)C(=O)C(=O)N2Cc2ccco2)o1 (stereo not given) | 20µM* | -5% | -15% | 13% | ? | 13% | -11% | -16% | -12%
COC1=NS(=O)(=O)c2ccccc21 | 2% | 1% | 14% | -6% | . | . | . | . | .
COc1ccc(-c2cn3c(n2)sc2cc(C(=O)Nc4c(C)cccc4C)ccc23)cc1 | . | -8% | . | . | . | . | . | . | .
COc1ccc(CN2CCN(Cc3ccccc3F)CC2)cc1OC | 16µM* | 17% | 7% | 1% | 0% | 9% | -7% | 7% | -16%
COc1cccc2sc(Nc3nnc(-c4cccs4)o3)nc12 | ? | -4% | 1% | -9% | . | . | . | . | .
CCCCCCNC(=O)N[C@H](Cc1ccc(O)cc1)C(=O)NCCC[C@H]1CN2C(=NC[C@H]2CCC)N1CC1CCC1 | 16µM* | . | . | -9% | -18% | 5% | -1% | -2% | 4%
Cc1ccc(NC(=S)Nn2cnnc2)cc1 | 16µM* | -18% | -21% | 1% | ? | 7% | 4% | 7% | 18%
COc1ccccc1NC(=S)NNC(=O)c1ccncc1 | -3% | -16% | -2% | -19% | . | . | . | . | .
O=C(c1ccccc1)N1CCN(CCc2ccccc2)CC1 | -3% | 2% | -5% | 2% | . | . | . | . | .
CC(C)NCC(=O)Nc1c2c(nc3ccccc13)CCC2 | 18µM* | 0% | 3% | -9% | 9%[10.4 µM] | -7% | 2% | 3% | 12%
Cc1c(NC(=S)NC(=O)c2cccc(Cl)c2)c(=O)n(-c2ccccc2)n1C | 13µM* | 2% | 9% | -1% | 24% | 16% | 3% | 12% | 10%
O=C(Oc1ccc[nH]c1=O)c1cccc(Cl)c1 | -18% | 2% | . | 4% | 15%[38.3 µM] | 10% | 0.52µM* | ? | 33µM*
Cc1ccc(C(=S)N2CCN(Cc3ccccc3)CC2)cc1 | 16µM* | ? | -22% | 0% | ? | 9% | -6% | 9% | -16%
CC(=O)Nc1ccc(C23CC4CC(CC(C4)C2)C3)cc1 | -2% | 1% | 10% | 3% | . | . | . | . | .
CCN(CC#CCC(O)(c1ccccc1)C1CCCC1)C(C)C (stereo not given) | . | -2% | -15% | 0% | . | . | . | . | .
COc1ccccc1NCC(O)COc1ccc(C(C)(C)C)cc1 (stereo not given) | 18µM* | -2% | ? | -2% | ? | 9% | -12% | -1% | -12%
O=C(O)CC1S/C(=N/N=C/c2ccccn2)NC1=O (stereo not given) | 18µM* | -3% | -16% | -4% | 15% | 12% | 18% | 4% | 8%
CCNC(=S)NNC(=O)c1ccccn1 | ? | 0% | 4% | -4% | . | . | . | . | .
SMILES | Giardia FBPA inh-1 | Tb PYK inh | RE007 growth inh | LmPK inhibitor | Giardia growth | Mammal cell tox | Giardia FBPA inh-2 | Rabbit aldolase | GAPDH coupling
CC(C)OC(=O)c1cn(Cc2c(F)cccc2F)c2sc(-c3ccc(NC(=O)C(C)C)cc3)c(CN(C)Cc3ccccc3)c2c1=O | 1% | . | . | . | . | . | . | . | .
CCCC(=O)Nc1nnc(-c2ccco2)s1 | -7% | 1% | 8% | 0% | . | . | . | . | .
CC(=O)C(C(C)=O)c1c(Cl)c(O)c(O)c2c(C(=O)c3ccccc3)coc12 | 18µM* | ? | 7% | 11µM* | -12% | -16% | ? | -24% | -12%
COc1ccccc1OCC#CCN1CCOCC1 | 11µM* | 36% | -1% | 0% | 5%[10.4 µM] | 0% | 1% | 2% | 14%
O=C(CSc1ccccc1)Nc1nnc(C2CC2)s1 | 14µM* | -4% | 5% | -7% | ? | 9% | 1% | 9% | 7%
O=C(Oc1ccc[nH]c1=O)c1ccccc1 | . | -17% | -9% | . | . | . | . | . | .
O=C(Nc1ccccc1Cl)c1cnccn1 | 2% | 1% | -16% | -4% | . | . | . | . | .
COC(=O)c1c(NC(=O)C(C)(C)C)sc2c1CCN(Cc1ccccc1)C2 | 11µM* | -2% | -1% | 2% | -30% | -16% | -4% | 9% | -14%
CCc1nn(CCCC(=O)N2CCN(c3cccc(OC)c3)CC2)c(=O)c2cc3occc3n12 | . | 3% | . | . | . | . | . | . | .
COC(=O)c1ccc(NC(=O)CC2C(=O)N(c3ccccc3)C(=O)N2Cc2ccc(F)cc2)cc1 (stereo not given) | . | 0% | . | . | . | . | . | . | .
CC(=O)O[C@@H]1[C@@H](O)CN[C@@H]1Cc1ccccc1 | 2% | . | . | . | . | . | . | . | .
COc1ccccc1N1CCN(Cc2ccc(SC)cc2)CC1 | 16µM* | 1% | -23% | -9% | -17% | -8% | 5% | 0% | 1%
